# Measured values taken from PMC7862700, “An all-to-all approach to the identification of sequence-specific readers for epigenetic DNA modifications on cytosine”.
# How the values were obtained:
# Test in all cases: DAPPL (digital affinity profiling via proximity ligation, sequencing); 10 mM Tris-HCl pH 7.5, 50 mM NaCl, 1 mM DTT, 4% glycerol, room temperature, 30 min; GST-TFs on glutathione beads, 16-mer random dsDNA library, 0.1% formaldehyde crosslink after washing; high values mean tight binding
# Details in all cases: protein: recombinant; tags: N-terminal GST; dsDNA, one strand shown
# FLI1 = molecular target: T1, FLI1 (Homo sapiens, UniProt Q01543 1-452)
# T1 sequence: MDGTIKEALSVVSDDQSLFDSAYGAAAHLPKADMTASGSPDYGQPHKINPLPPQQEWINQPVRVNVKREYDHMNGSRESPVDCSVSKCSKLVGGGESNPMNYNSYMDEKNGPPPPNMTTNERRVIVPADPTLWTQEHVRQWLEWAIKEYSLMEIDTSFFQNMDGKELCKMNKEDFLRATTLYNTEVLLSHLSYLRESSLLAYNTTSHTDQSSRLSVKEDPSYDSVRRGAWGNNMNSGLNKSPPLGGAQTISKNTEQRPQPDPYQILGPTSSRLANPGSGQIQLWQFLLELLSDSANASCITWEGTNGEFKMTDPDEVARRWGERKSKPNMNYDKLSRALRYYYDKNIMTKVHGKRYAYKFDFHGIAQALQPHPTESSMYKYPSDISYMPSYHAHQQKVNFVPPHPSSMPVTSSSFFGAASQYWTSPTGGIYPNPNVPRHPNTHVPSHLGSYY
# Summary of the method: (§1)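 GST fusions of human transcription factors were expressed in yeast and captured with glutathione beads. Once given DNA barcodes and pooled alongside a tag-only sample, they were incubated for 30 min at room temperature with 200 nmole of a random double-stranded 16-mer DNA library in Tris/NaCl/DTT/glycerol buffer, then washed, crosslinked (0.1% formaldehyde), proximity-ligated, PCR-amplified and sequenced on an Illumina NextSeq500. The binding signal of each hexamer is its read frequency for a factor divided by its frequency for the tag-only sample.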
# ELK1 = molecular target: T2, ELK1 (Homo sapiens, UniProt P19419 1-428)
# T2 sequence: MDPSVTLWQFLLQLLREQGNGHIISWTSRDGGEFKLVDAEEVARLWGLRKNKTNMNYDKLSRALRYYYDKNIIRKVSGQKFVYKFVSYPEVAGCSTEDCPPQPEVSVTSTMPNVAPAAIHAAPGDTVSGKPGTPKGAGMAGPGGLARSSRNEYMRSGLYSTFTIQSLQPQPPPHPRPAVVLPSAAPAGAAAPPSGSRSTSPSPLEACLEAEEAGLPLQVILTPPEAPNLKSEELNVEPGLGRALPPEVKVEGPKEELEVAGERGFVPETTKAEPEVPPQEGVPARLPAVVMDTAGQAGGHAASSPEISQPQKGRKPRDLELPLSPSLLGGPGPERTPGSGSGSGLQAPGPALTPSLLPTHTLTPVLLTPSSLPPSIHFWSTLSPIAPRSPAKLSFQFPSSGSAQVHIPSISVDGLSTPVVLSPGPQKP
# Summary of the method: as §1
# GABPA = molecular target: T3, GABPA (Homo sapiens, UniProt Q06546 1-454)
# T3 sequence: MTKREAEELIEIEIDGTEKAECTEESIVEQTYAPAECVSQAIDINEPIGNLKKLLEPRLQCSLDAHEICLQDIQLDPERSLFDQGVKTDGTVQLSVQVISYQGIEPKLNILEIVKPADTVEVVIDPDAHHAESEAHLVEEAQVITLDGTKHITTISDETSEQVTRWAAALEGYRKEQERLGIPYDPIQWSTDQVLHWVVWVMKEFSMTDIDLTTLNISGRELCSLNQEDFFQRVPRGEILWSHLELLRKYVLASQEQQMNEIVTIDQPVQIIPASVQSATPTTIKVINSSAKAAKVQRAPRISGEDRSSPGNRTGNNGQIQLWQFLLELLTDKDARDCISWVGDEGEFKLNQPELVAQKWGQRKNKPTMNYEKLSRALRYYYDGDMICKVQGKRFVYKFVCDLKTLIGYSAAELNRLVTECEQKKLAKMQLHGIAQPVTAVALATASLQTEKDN
# Summary of the method: as §1
# ERG = molecular target: T4, ERG (Homo sapiens, UniProt P11308 1-479)
# T4 sequence: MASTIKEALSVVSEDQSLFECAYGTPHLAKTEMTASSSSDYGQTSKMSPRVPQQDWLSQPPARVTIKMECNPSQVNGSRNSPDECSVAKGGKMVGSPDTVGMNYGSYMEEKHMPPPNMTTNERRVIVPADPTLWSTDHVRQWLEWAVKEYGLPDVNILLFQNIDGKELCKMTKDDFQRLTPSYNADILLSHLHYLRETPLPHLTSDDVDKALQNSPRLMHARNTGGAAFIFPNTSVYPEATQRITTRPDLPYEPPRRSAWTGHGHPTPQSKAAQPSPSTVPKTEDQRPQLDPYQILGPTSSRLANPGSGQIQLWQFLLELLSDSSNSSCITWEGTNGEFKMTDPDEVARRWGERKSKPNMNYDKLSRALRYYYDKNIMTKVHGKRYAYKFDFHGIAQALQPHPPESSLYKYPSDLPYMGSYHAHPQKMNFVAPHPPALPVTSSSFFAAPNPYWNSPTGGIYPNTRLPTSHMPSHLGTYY
# Summary of the method: as §1
# ELF1 = ELF1 (Homo sapiens, UniProt P32519 1-619)
# Summary of the method: as §1
# EHF = molecular target: T5, EHF (Homo sapiens, UniProt Q9NZC4 1-300)
# T5 sequence: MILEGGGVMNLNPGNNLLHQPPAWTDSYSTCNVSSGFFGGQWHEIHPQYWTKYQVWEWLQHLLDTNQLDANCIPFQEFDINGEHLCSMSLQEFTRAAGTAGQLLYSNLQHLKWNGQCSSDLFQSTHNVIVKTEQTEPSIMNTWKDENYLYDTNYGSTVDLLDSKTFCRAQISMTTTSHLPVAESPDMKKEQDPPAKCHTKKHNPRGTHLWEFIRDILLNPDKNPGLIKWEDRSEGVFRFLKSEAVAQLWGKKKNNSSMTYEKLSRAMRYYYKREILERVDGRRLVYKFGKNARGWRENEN
# Summary of the method: as §1
# SPI1 = SPI1 (Homo sapiens, UniProt P17947 1-270)
# Summary of the method: as §1
# SPIB = SPIB (Homo sapiens, UniProt Q01892 1-262)
# Summary of the method: as §1
# ELK3 = molecular target: T6, ELK3 (Homo sapiens, UniProt P41970 1-407)
# T6 sequence: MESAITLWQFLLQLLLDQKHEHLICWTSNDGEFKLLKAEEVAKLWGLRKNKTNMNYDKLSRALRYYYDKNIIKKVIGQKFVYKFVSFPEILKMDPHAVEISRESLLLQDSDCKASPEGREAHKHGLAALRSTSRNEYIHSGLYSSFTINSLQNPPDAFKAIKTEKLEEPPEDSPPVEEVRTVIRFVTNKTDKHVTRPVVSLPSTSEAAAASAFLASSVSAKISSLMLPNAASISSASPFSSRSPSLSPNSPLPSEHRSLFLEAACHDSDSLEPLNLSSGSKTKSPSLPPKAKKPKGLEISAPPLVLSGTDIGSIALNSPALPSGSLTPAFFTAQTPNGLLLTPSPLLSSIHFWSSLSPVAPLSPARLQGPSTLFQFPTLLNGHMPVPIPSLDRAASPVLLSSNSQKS
# Summary of the method: as §1
# Sequence of ELF1 (P32519 whole entry): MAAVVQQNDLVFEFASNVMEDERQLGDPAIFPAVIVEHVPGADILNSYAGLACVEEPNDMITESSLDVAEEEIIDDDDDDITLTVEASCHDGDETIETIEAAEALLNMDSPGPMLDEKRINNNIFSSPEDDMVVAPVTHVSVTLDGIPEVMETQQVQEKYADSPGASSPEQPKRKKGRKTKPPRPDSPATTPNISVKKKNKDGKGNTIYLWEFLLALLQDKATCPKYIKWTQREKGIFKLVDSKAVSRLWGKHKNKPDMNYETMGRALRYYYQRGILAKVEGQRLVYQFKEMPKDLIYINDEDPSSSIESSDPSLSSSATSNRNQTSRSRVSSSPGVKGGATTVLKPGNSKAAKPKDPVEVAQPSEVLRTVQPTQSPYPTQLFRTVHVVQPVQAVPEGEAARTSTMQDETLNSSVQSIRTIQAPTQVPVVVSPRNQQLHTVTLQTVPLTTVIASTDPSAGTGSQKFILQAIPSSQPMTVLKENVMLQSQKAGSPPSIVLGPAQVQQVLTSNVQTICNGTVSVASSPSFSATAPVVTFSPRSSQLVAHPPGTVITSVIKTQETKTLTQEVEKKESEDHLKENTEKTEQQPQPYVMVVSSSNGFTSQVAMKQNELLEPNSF
# Sequence of SPIB (Q01892 whole entry): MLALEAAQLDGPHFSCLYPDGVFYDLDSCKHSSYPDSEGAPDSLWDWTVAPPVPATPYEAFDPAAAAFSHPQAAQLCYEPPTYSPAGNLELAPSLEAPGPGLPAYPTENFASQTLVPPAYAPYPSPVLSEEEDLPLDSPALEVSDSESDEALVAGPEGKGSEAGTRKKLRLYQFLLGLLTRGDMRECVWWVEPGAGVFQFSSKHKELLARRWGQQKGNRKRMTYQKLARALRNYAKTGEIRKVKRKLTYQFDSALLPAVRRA
Sequence,binding signal (FLI1),binding signal (ELK1),binding signal (GABPA),binding signal (ERG),binding signal (ELF1),binding signal (EHF),binding signal (SPI1),binding signal (SPIB),binding signal (ELK3)
TTTGGA,"1.15 fold enrichment (6-mer frequency, TF over GST control)","1.14 fold enrichment (6-mer frequency, TF over GST control)","1.24 fold enrichment (6-mer frequency, TF over GST control)","1.11 fold enrichment (6-mer frequency, TF over GST control)","1.18 fold enrichment (6-mer frequency, TF over GST control)","1.09 fold enrichment (6-mer frequency, TF over GST control)","1.19 fold enrichment (6-mer frequency, TF over GST control)","1.22 fold enrichment (6-mer frequency, TF over GST control)","1.14 fold enrichment (6-mer frequency, TF over GST control)"
GCCACT,"1.17 fold enrichment (6-mer frequency, TF over GST control)","1.2 fold enrichment (6-mer frequency, TF over GST control)","1.16 fold enrichment (6-mer frequency, TF over GST control)","1.23 fold enrichment (6-mer frequency, TF over GST control)","1.23 fold enrichment (6-mer frequency, TF over GST control)","1.1 fold enrichment (6-mer frequency, TF over GST control)","1.17 fold enrichment (6-mer frequency, TF over GST control)","1.06 fold enrichment (6-mer frequency, TF over GST control)","1.26 fold enrichment (6-mer frequency, TF over GST control)"
TCCTTA,"1.6 fold enrichment (6-mer frequency, TF over GST control)","1.38 fold enrichment (6-mer frequency, TF over GST control)","1.57 fold enrichment (6-mer frequency, TF over GST control)","1.55 fold enrichment (6-mer frequency, TF over GST control)","1.66 fold enrichment (6-mer frequency, TF over GST control)","1.71 fold enrichment (6-mer frequency, TF over GST control)","1.78 fold enrichment (6-mer frequency, TF over GST control)","1.7 fold enrichment (6-mer frequency, TF over GST control)","1.4 fold enrichment (6-mer frequency, TF over GST control)"
TTACGC,"1.15 fold enrichment (6-mer frequency, TF over GST control)","1.06 fold enrichment (6-mer frequency, TF over GST control)","1.07 fold enrichment (6-mer frequency, TF over GST control)","1.08 fold enrichment (6-mer frequency, TF over GST control)","1.12 fold enrichment (6-mer frequency, TF over GST control)","1.06 fold enrichment (6-mer frequency, TF over GST control)","1.07 fold enrichment (6-mer frequency, TF over GST control)","1.02 fold enrichment (6-mer frequency, TF over GST control)","1.21 fold enrichment (6-mer frequency, TF over GST control)"
GCTCAT,"1.23 fold enrichment (6-mer frequency, TF over GST control)","1.29 fold enrichment (6-mer frequency, TF over GST control)","1.23 fold enrichment (6-mer frequency, TF over GST control)","1.32 fold enrichment (6-mer frequency, TF over GST control)","1.36 fold enrichment (6-mer frequency, TF over GST control)","1.26 fold enrichment (6-mer frequency, TF over GST control)","1.21 fold enrichment (6-mer frequency, TF over GST control)","1.31 fold enrichment (6-mer frequency, TF over GST control)","1.16 fold enrichment (6-mer frequency, TF over GST control)"
AGCCCT,"1.03 fold enrichment (6-mer frequency, TF over GST control)","1.14 fold enrichment (6-mer frequency, TF over GST control)","1.11 fold enrichment (6-mer frequency, TF over GST control)","1.09 fold enrichment (6-mer frequency, TF over GST control)","1.07 fold enrichment (6-mer frequency, TF over GST control)","1.18 fold enrichment (6-mer frequency, TF over GST control)","1.09 fold enrichment (6-mer frequency, TF over GST control)","1.14 fold enrichment (6-mer frequency, TF over GST control)","1.07 fold enrichment (6-mer frequency, TF over GST control)"
TGACGC,"1.1 fold enrichment (6-mer frequency, TF over GST control)","1.22 fold enrichment (6-mer frequency, TF over GST control)","1.15 fold enrichment (6-mer frequency, TF over GST control)","1.13 fold enrichment (6-mer frequency, TF over GST control)","1.3 fold enrichment (6-mer frequency, TF over GST control)","1.21 fold enrichment (6-mer frequency, TF over GST control)","1.15 fold enrichment (6-mer frequency, TF over GST control)","1.24 fold enrichment (6-mer frequency, TF over GST control)","1.1 fold enrichment (6-mer frequency, TF over GST control)"
TGCTTG,"1.31 fold enrichment (6-mer frequency, TF over GST control)","1.15 fold enrichment (6-mer frequency, TF over GST control)","1.11 fold enrichment (6-mer frequency, TF over GST control)","1.15 fold enrichment (6-mer frequency, TF over GST control)","1.18 fold enrichment (6-mer frequency, TF over GST control)","1.31 fold enrichment (6-mer frequency, TF over GST control)","1.17 fold enrichment (6-mer frequency, TF over GST control)","1.2 fold enrichment (6-mer frequency, TF over GST control)","1.11 fold enrichment (6-mer frequency, TF over GST control)"
